RORgamma inh: qHTS for inhibitors of ROR gamma transcriptional activity; Nuclear receptor ROR-gamma (Mus musculus), P51450; 310,000 compounds, 5.4% hits; Potency, µM (top dose mostly 53.6 µM), for inactives: at the highest dose activity change, negative = inhibition, actives largely listed as inhibitors; Drosophila S2 Gal4-RORgamma UAS-luciferase reporter, 20 h; AID 2551, 2010; also: potency is read from the fitted curve at half-maximal effect; nearly all actives have a fitted effect of over 60% in size
Target sequence (P51450 whole entry, looked up, the tested form may be a part): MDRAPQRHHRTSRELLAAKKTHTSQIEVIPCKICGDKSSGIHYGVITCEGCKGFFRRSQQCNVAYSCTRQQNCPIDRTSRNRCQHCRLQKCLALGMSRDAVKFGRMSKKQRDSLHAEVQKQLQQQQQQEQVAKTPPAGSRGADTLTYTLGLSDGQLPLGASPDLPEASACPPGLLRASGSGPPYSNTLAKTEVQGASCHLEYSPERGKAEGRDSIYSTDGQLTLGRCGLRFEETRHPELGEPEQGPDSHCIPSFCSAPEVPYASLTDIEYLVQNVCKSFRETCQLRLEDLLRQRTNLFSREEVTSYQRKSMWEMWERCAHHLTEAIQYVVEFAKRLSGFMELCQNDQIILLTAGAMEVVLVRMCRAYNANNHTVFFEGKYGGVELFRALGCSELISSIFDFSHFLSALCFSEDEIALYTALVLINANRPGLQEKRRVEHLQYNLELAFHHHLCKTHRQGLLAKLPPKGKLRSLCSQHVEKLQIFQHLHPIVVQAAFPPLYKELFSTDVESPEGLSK
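Read-out: Photinus luciferase luminescence; inhibitors lower reporter signal. Insect Schneider cells with Gal4-ROR gamma fusion under metallothionein promoter, UAS reporter; 700 uM final copper sulfate induction, 20 hr, ambient temperature.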
Gal4-VP16 FLuc: VP16 counterscreen qHTS for inhibitors of ROR gamma transcriptional activity. Drosophila S2 Gal4-VP16 UAS-luciferase, luminescence, 20 h. Potency, µM (top dose mostly 53.6 µM), for the others: at the highest dose activity, negative = inhibition, usual class: inhibitors. 310,000 compounds, 3.5% hits;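 also: Gal4-VP16 expression switched on by copper sulfate through the metallothionein promoter; potency is read from the fitted curve at half-maximal effect; nearly all actives have a fitted effect of over 50% in size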
LDHA inh: qHTS assay for inhibitors of human lactate dehydrogenase. L-lactate dehydrogenase A chain (Homo sapiens), P00338. AID 1347041, 2019. purified LDHA, NADH/diaphorase-resazurin fluorescence; stronger effect = lower value. 480,000 compounds, 0.15% hits. activity change, % (values are at about 110 or 230 µM); in the data active = activity change below about -30%; inconclusive = mostly about -25% to -30%;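 also: plate controls were DMSO wells for no effect and wells without enzyme for full effect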
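Resorufin fluorescence (ex540/em590), read at 0 and 20 min after diaphorase/resazurin addition, reports the NADH left after a 5 min room-temperature reaction of 2 nM human LDH5 with 0.06 mM NADH and 0.2 mM pyruvate.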
TDP1 cell CPT: qHTS for Inhibitors of human tyrosyl-DNA phosphodiesterase 1 (TDP1): qHTS in cells in presence of CPT; chicken DT40 Tdp1-/-;hTDP1 cells + 20 nM CPT, ATP luminescence, 48 h; Potency, µM (titrated, usually from 46.2 µM), for inactives: at the top dose activity change, negative = growth inhibition, most hits filed as inhibitors; 420,000 compounds, 12% hits; AID 686979, 2013; also: potency is read from the fitted curve at half-maximal effect; nearly all actives have a fitted effect of over 55% in size
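Chicken DT40 Tdp1-/- cells stably complemented with human TDP1 were seeded at 400 cells/well in medium containing 20 nM camptothecin, exposed to pin-transferred compounds, and grown at 37 °C for at least 48 hr. Viability was read as ATP luminescence.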
IL1B secr inh: qHTS for Inhibitors of Inflammasome Signaling: IL-1-beta AlphaLISA Primary Screen. 360,000 compounds, 4.7% hits. activity change, % at 57.5 µM. THP-1 LPS/ATP IL-1B secretion, AlphaLISA, 16 h; stronger effect = lower value. AID 743279, 2014; in the data active = activity change below about -50%; inconclusive = mostly about -30% to -49%
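Secreted IL-1B measured by AlphaLISA bead assay after 16 h compound exposure of THP-1 cells; compounds (final up to 57.5 uM) added 1 h before LPS (250 ng/mL) and ATP (1.25 mM) stimulation; lower signal means less secretion.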
TDP1 cell noCPT: qHTS for Inhibitors of human tyrosyl-DNA phosphodiesterase 1 (TDP1): qHTS in cells in absence of CPT | DT40 Tdp1-/- hTDP1 cells, no CPT, ATP luminescence, 48 h | Potency, µM (highest dose often 46.2 µM), for inactives: at the top dose activity change, negative = growth inhibition, actives largely listed as inhibitors | 420,000 compounds, 15% hits; also: potency is read from the fitted curve at half-maximal effect; nearly all actives have a fitted effect of over 55% in size
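Chicken DT40 Tdp1-/- cells stably complemented with human TDP1 were seeded at 400 cells/well with DMSO in place of 20 nM camptothecin. After compound pinning, cells grew at least 48 hr at 37 °C; viability read by CellTiter-Glo luminescence.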
Starred values were filed as active, the others as inactive; ? = inconclusive; / = no result shown; [ ] = another dose, or the depositor's remark. Sampled rows, rich in hits. Any-hit rate of the full collection: about 18%. Unless noted, calls follow the shape of the dose curve; as a rule, active = well fitted curve in the direction sought with a large enough effect; inconclusive = small, poorly fitted or top-dose-only effect, or another doubt; inactive = no such curve, though single readings can be large; an effect the other way counts as inactive or inconclusive. Unless noted, % is scaled to controls: 0 for no effect and ±100 for the full control effect.

SMILES	RORgamma inh	Gal4-VP16 FLuc	LDHA inh	TDP1 cell CPT	IL1B secr inh	TDP1 cell noCPT
Cc1ccc(NC(=O)CCC2CCCCC2)c(NC(=O)c2ccco2)c1	/	/	1.9	/	/	/
COc1ccc(-c2nc3scc(CCNS(=O)(=O)c4ccc(Oc5ccccc5)cc4)n3n2)cc1OC	/	/	-4.2	?	/	?
Cc1csc(NC(C)c2nc3cc(C(F)(F)F)ccc3n2CCCO)n1 (stereo not drawn)	/	/	0.6	-18.1%	-1.2	?
COc1ccc(-c2csc(CCn3nc(C)c4c(C(F)(F)F)cc(=O)[nH]c43)n2)cc1	/	/	1.9	/	/	/
O=C(CCn1ncc(=O)c2ccccc21)N1CCCC1c1ccc2c(c1)OCCO2 (stereo not drawn)	/	/	4.5	/	/	/
CC(=O)Nc1ccc(S(=O)(=O)N2CCN(c3cc4c(cc3[N+](=O)[O-])n(C)c(=O)n4C)CC2)cc1	19.4%	?	-3.4	?	-11.1	18.4µM*
COc1ccc(-c2cc(C(=O)N3CCN(c4ccccc4O)CC3)c3ccccc3n2)cc1	/	/	-1.4	?	?	?
CCOC(=O)/C=C/S(=O)(=O)c1ccc(NC(C)=O)cc1	3.55µM*	3.55µM*	-0.8	1.3µM*	-95.4*	2.06µM*
Cc1nn(C)c(C)c1C1C(C#N)=C(N)Oc2n[nH]c(C)c21 (stereo not drawn)	-2.9%	1.2%	-3.7	7.3%	0.0	-5.4%
O=C(NC(=S)NNC(=O)c1ccco1)c1ccc(Br)cc1	12.6µM*	?	-3.8	?	34.7	?
CC(C)(C)c1ccc(C(=O)Nc2ccc(CC(=O)O)cc2)o1	0.794µM*	0.794µM*	-5.5	-8.9%	2.9	-2.1%
CCc1ccc2nc(N(CCN(C)C)C(=O)/C=C/c3cccs3)sc2c1	-41.4%	?	-1.8	?	-81.0*	?
CN(C)c1ccc(/C=N/n2ncc3ccccc32)cc1	0.708µM*	7.08µM*	2.1	-9.6%	-14.7	-17.9%
COC(=O)c1ccc(C(=O)OC)c(NC(=O)CN(C)Cc2ccccc2)c1	-1.1%	-12.6%	-3.1	-29.8%	7.6	16.4µM*
N#C/C(=C\c1cccc(Br)c1)C(=O)N1CCCCC1	2.51µM*	?	-7.9	13µM*	?	11.6µM*
O=C(Nc1ccc(N2CCCCC2)cc1)c1ccccc1	3.55µM*	?	-1.1	?	?	-29.9%
Cc1ccc(Cn2ccc(NC(=O)c3cc(-c4ccc(Cl)cc4)on3)n2)cc1	-21.6%	-4.1%	-8.4	-26.8%	15.0	-16.1%
CC1=CC2=NC(=O)/C(=C\c3cc(C)n(-c4ccccc4F)c3C)C(=N)N2O1	-8.6%	-5.7%	-5.1	-16.6%	-22.1	29.1µM*
CCCC1CCC(C(=O)Nn2c(C)nc3ccccc3c2=O)CC1 (stereo not drawn)	20.2%	-10.5%	0.5	-19.9%	10.0	?
Cc1nc(C(=O)Nc2cccc(Cl)c2)nn1-c1cc(OC(C)C)c(Cl)cc1Cl	14.6%	-5.6%[0.365 µM]	-1.5	16.4µM*	-5.4	?
COc1ccc(-c2cc(C(=O)N3CCCCCC3)c3ccccc3n2)c(OC)c1	-1.3%	1.2%	-1.4	?	?	11.6µM*
CC1CCCC(NC(=O)/C=C/c2cccc(C#N)c2)C1 (stereo not drawn)	/	/	0.3	/	/	/
Cc1ccc(CCNC(=O)CN2C(=O)COc3ccc(S(=O)(=O)N4CCCCCC4)cc32)cc1	/	/	2.0	16.4µM*	/	16.4µM*
CC(=O)c1cccc(CN2CCCC(C(=O)c3ccc4c(c3)OCO4)C2)c1 (stereo not drawn)	-1.7%	2.2%	-3.8	2.3%	-18.2	?
C=CCOc1nc2c(c(=O)n(C)c(=O)n2C)n1C	6.1%[0.365 µM]	/	-2.3	-9.7%	9.4	9.1%
SMILES	RORgamma inh	Gal4-VP16 FLuc	LDHA inh	TDP1 cell CPT	IL1B secr inh	TDP1 cell noCPT
Cc1cc(NCCCN2CCOCC2)n2nc(C)c(-c3ccc(F)cc3)c2n1	-15.0%	4.2%	-2.2	?	-57.0*	16.4µM*
CCOC(=O)/C(C#N)=C\NC(C)=O	/	/	-0.8	/	/	/
Cc1nc2ccn(Cc3cccs3)c(=O)c2cc1C(=O)NCc1ccccc1	/	/	-11.0	-11.0%	/	-17.8%
COCCCNc1nc2c(c(=O)n(Cc3cccc(Br)c3)c(=O)n2C)n1C	10.5%	-1.5%	-11.5	-29.9%	28.2	?
Clc1nc(CN2CCCCC2)nc2sc3c(c12)CCCC3	-33.8%	10.2%	-2.9	?	?	10.3µM*
CCC(CC)NC(=O)Cc1cccs1	/	/	0.6	/	/	/
COc1ccc(Nc2cc(C(=O)NCC(OC)OC)c3ccccc3n2)cc1OC	/	/	-3.8	/	/	/
CC(C)CN1C(=O)c2ccc(C(=O)Nc3nccs3)cc2C1=O	8.91µM*	?	-5.0	-11.0%	8.0	-19.4%
O=C(CCN1CCN(c2ccccc2)CC1)N/N=C/c1ccccc1OC(F)F	11.2µM*	?	1.8	3.6%	19.0	-25.9%
CCc1nc(Sc2nnnn2-c2ccccc2)c2c3c(sc2n1)CCCC3	-6.8%	-5.4%	-3.6	16.4µM*	-81.1*	18.4µM*
CCOC(=O)c1cnc(Nc2ccc(F)cc2)c2ccccc12	/	/	11.2	/	/	/
CC1CCCCN1C(=O)c1ccc2c(c1)N(Cc1ccc(F)cc1)C(=O)c1ccccc1S2(=O)=O (stereo not drawn)	/	/	-8.7	?	/	18.4µM*
O=C(O)CC(c1ccc(F)cc1)c1ccc(Cl)cc1 (stereo not drawn)	/	/	2.3	/	/	/
C/C(N)=C(/C#N)C(=O)COC(=O)CCSc1ccccc1Cl	11.2µM*	?	-8.8	-3.4%	23.1	?

Compound activity (PubChem)
